High-throughput results: PubChem, National Center for Advancing Translational Sciences (NCATS)
Rows were chosen to be rich in hits. Some 15% of all compounds tested hit in one or more screens of this group.
RORg inh – qHTS for inhibitors of ROR gamma transcriptional activity | Nuclear receptor ROR-gamma (Mus musculus), P51450 | Drosophila S2 Gal4-RORgamma UAS-luciferase reporter, 20 h | Potency, µM (doses to about 53.6 µM), without a hit: at the top dose activity change, negative = inhibition, actives largely listed as inhibitors | hit rate 5.4% among 310,000; also: nearly all actives have a fitted effect of over 60% in size
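Drosophila S2 cells stably expressing Gal4-DBD/mouse RORγ fusion under metallothionein promoter plus UAS-luciferase; compound 1 h, then 700 uM CuSO4 induction for 20 h at ambient temperature; inhibition read as reduced luminescence.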
ALOX12 inh – Primary qHTS assay for inhibitors of human arachidonate 12S-lipoxygenase (ALOX12): Round 2. Polyunsaturated fatty acid lipoxygenase ALOX12 (Homo sapiens), P18054. purified 12hLO, xylenol orange hydroperoxide absorbance. Potency, µM (titrated, usually from 108 µM), for the others: top-dose activity change, negative = inhibition, actives largely listed as inhibitors. hit rate 1.1% among 580,000
Target sequence (P18054 whole entry, looked up): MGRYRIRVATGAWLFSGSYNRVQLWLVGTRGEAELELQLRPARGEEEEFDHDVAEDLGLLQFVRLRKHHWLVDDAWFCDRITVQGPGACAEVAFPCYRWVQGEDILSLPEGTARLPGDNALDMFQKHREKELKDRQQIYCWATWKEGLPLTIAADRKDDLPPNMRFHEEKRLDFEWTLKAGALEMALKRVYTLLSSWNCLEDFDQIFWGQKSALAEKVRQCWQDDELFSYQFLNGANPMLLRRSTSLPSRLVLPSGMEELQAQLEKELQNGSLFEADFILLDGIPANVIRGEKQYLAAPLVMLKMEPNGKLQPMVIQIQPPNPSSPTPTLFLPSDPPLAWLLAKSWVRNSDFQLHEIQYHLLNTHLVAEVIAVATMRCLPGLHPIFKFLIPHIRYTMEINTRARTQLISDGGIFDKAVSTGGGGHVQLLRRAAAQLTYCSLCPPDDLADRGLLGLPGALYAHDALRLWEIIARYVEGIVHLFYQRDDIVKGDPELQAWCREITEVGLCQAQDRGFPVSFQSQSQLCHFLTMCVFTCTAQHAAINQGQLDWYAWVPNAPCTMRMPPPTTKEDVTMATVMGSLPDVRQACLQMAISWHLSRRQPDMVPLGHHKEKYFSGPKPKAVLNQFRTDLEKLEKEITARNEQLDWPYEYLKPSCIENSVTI
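Hydroperoxide product was detected by ferrous iron/xylenol orange as the 573 to 405 nm absorbance ratio. Arachidonic acid at 40 uM (final) was turned over for 30 min at room temperature by 150 nM human 12hLO, pH 7.0 Hepes buffer, after 15 min compound preincubation.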
ELG1 repair inh – qHTS screen for small molecules that inhibit ELG1-dependent DNA repair in human embryonic kidney (HEK293T) cells expressing luciferase-tagged ELG1; hit rate 2.3% among 330,000; HEK293T ELG1-luciferase reporter, luminescence, 16 h; DNA damage induced by 5-fluorouridine; Potency, µM (series often up to 46.1 µM), inactives show at the top dose activity change, negative = inhibition, most hits filed as inhibitors; also: nearly all actives have a fitted effect of over 55% in size
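Step one: seed 2,000 cells per well. Step two: pin-transfer compound or DMSO alongside 5-fluorouridine. Step three: incubate 16 hr, 37 °C, 5% CO2. Step four: add ONE-Glo, wait 30 min, read luminescence.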
TDP1 cell CPT – qHTS for Inhibitors of human tyrosyl-DNA phosphodiesterase 1 (TDP1): qHTS in cells in presence of CPT. chicken DT40 Tdp1-/-;hTDP1 cells + 20 nM CPT, ATP luminescence, 48 h. Potency, µM (doses to about 46.2 µM), for the others: top-dose activity change, negative = growth inhibition, hits mostly inhibitors. hit rate 12% among 420,000. AID 686979, 2013; also: nearly all actives have a fitted effect of over 55% in size
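Chicken DT40 Tdp1-/- cells complemented with human TDP1, 400 cells/well, exposed to compounds plus 20 nM camptothecin for at least 48 h at 37 C; viability read as ATP content by CellTiter-Glo luminescence.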
VP16 counter – VP16 counterscreen qHTS for inhibitors of ROR gamma transcriptional activity; Drosophila S2 Gal4-VP16 UAS-luciferase, luminescence, 20 h; Potency, µM (doses to about 53.6 µM), without a hit: at the top dose activity, negative = inhibition, usual class: inhibitors; hit rate 3.5% among 310,000;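 also: Gal4-VP16 expression switched on by copper sulfate through the metallothionein promoter; nearly all actives have a fitted effect of over 50% in size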
DT40 TDP1 no CPT – qHTS for Inhibitors of human tyrosyl-DNA phosphodiesterase 1 (TDP1): qHTS in cells in absence of CPT; DT40 Tdp1-/- hTDP1 cells, no CPT, ATP luminescence, 48 h; Potency, µM (doses to about 46.2 µM), for inactives: top-dose activity change, negative = growth inhibition, hits mostly inhibitors; hit rate 15% among 420,000; also: nearly all actives have a fitted effect of over 55% in size
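Seeded 400 DT40-hTDP1 cells/well (vehicle DMSO, no 20 nM CPT); pinned compounds; ≥48 hr at 37 °C; CellTiter-Glo luminescence as viability measure.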
An asterisk follows results filed as active; ? = inconclusive; . = no result shown; [ ] = remark or other dose. Calls follow the shape of the dose curve; as a rule, active = well fitted curve in the direction sought with a large enough effect; inconclusive = small, poorly fitted or top-dose-only effect, or another doubt; inactive = no such curve, though single readings can be large; an effect the other way counts as inactive or inconclusive. % is scaled to controls: 0 for no effect and ±100 for the full control effect; potency is read from the fitted curve at half-maximal effect.

SMILES	RORg inh	ALOX12 inh	ELG1 repair inh	TDP1 cell CPT	VP16 counter	DT40 TDP1 no CPT
CCOc1ccccc1CNC(=O)CCc1c(C)nn(-c2ccc(N3CCCCC3)nn2)c1C	.	-10%	.	?	.	21µM*
CCCCOC(=O)c1ccc(NC(=S)NC(=O)c2c(Br)c(C)nn2C)cc1	16µM*	2%	-18%	?	13µM*	21µM*
C=CCn1c(=O)[nH]c2cc(C(=O)N3CCN(c4ccc(C(C)=O)cc4)CC3)ccc2c1=O	1%	-1%	18µM*	21µM*	?	16µM*
CC(C)(Oc1nn(CC2CC2)c2ccc(CN3CCCC3)cc12)C(=O)NCC(F)(F)F	.	14%[176 µM]	.	.	.	.
CCOc1cc(C(=S)N2CCCCC2)ccc1OS(=O)(=O)c1ccc(Br)cc1	7.1µM*	-20%	-2%	21µM*	-12%	18µM*
CC1CCN(S(=O)(=O)c2ccc3c(c2)N(CC(=O)O)C(=O)CO3)CC1	.	-13%	.	15µM*	.	16µM*
CCC(C)NC(=O)N1CC(Oc2ccc(-c3nc(-c4ccccc4)no3)cc2)C1 (configuration not stated)	.	36%	.	.	.	.
O=C(CNc1ccc(F)c(C(F)(F)F)c1)N1CCNC1=O	.	-27%	.	.	.	.
COc1ccc(/C=N/N(C)C2=NS(=O)(=O)c3ccccc32)cc1	8%	0%	1%	9%	18%	-4%
N#Cc1c(N)nc2c3c(sc(=N)c2c1N)NC(=O)CC3c1c(F)cccc1Cl (configuration not stated)	?	-8%	8%	?	-11%	6.5µM*
O=C(NCCO)c1ccc2nc(-c3ccco3)c(-c3ccco3)nc2c1	-12%	?	-22%	?	-3%	21µM*
CCOc1ccc(-n2c(SCc3ccc(C(=O)OC)o3)nc3c([nH]c4ccccc43)c2=O)cc1	.	-10%	.	23µM*	.	?
CCCCCCCCCCOC(=O)Cn1c(COc2ccc(OC)cc2)[n+](C)c2ccccc21	?	.	?	2.6µM*	6.3µM*	2.6µM*
Cc1ccc(SC[C@H](C)CN2CC[C@H](O)CCC2=O)cc1	.	.	.	-14%	.	-4%
CCCOc1ccc(CC(=O)NNC(=S)Nc2ccccc2)cc1Br	?	?	4%	?	?	-28%
CNC(=O)C1(N2CCC[C@H]2C(=O)NC(C)(C)C)COC1	.	3%[176 µM]	.	.	.	.
Oc1ccc(/C=N/Nc2ccnc3cc(Cl)ccc23)cc1O	?	?	27%	13µM*	?	13µM*
CC(=O)c1c(C)[nH]c(C(=O)C(C)Oc2ccc3c(C)cc(=O)oc3c2)c1C (configuration not stated)	.	-9%	.	.	.	.
CCCC(=O)NCCc1nc2ccccc2n1Cc1c(F)cccc1Cl	.	-4%	.	21µM*	.	15µM*
COc1ccc(NC(=O)CSc2nnc3ccc(-c4cccnc4)nn23)cc1	.	-27%	1%	-11%	.	-20%
O=C(c1ccncc1)N1CCCC(N2CCN(c3cccc(C(F)(F)F)c3)CC2)C1 (configuration not stated)	17%	1%	17%	16µM*	-8%	?
COc1ccc(-n2nc(C3CCN(C(=O)c4ccccc4Cl)CC3)[nH]c2=O)cc1	.	28%	.	.	.	.
CCc1ccc(OCC(=O)N/N=C(\C)c2ccc3c(c2)OCCO3)cc1	33%	?	-2%	3%	2%	-6%
CCOC(=O)Cn1c(=O)c2c(nc(N3CCOCC3)n2C)n(C)c1=O	-1%	8%	2%	-4%	5%	-13%
c1ccc2c(c1)SCc1c-2[nH]c2ccccc12	4.5µM*	.	.	.	10µM*	.
SMILES	RORg inh	ALOX12 inh	ELG1 repair inh	TDP1 cell CPT	VP16 counter	DT40 TDP1 no CPT
CC(=O)Nc1cccc(-c2ccnc3c2CC(C)(C(=O)Nc2cccc(C(F)(F)F)c2)O3)c1 (configuration not stated)	.	-13%	.	13µM*	.	16µM*
Cc1ccc(Cc2c(-c3ccccc3)nc3c4ccccc4ccn23)cc1	.	?	.	23µM*	.	21µM*
COc1cc(NC(=O)COC(=O)c2ccc3c(c2)NC(=O)CS3)c(C)cc1[N+](=O)[O-]	.	-24%	.	.	.	.
COCc1noc([C@@H]2CN(S(=O)(=O)Cc3ccccc3F)C[C@H]2C(N)=O)n1	.	58%	.	.	.	.
CCOC(=O)C1=C(C)N(c2ccc(OCC)cc2)C(=O)/C1=C\c1ccco1	?	?	?	?	-2%	?
CCOc1ccc(CN2CCN(c3ncnc4sccc34)CC2)cc1	.	11%	.	.	.	.
O=C1c2ccccc2C(=O)N1CCCOc1ccccc1	44%	11%	?	7%	8%	7%
COc1cccc(Cn2c(=O)c(-c3ccc(Cl)cc3)nc3cnc(N4CCN(C)CC4)nc32)c1	-3%	?	.	3%	-2%	-28%
COc1ccccc1Cc1nc2ccccc2nc1SCC(=O)NCc1ccco1	.	-46%	.	.	.	.
COc1ccccc1N(CC(=O)NCCSCc1ccco1)S(=O)(=O)c1ccccc1	21%	-2%	-23%	18µM*	-12%	16µM*
NC(=O)NC(=O)COC(=O)c1cccnc1Nc1ccccc1F	1%	5%	-1%	-5%	2%	-6%
Cn1nc(C2CC2)cc1NC(=O)C1(C)CCN1C(=O)CC(c1ccccc1)c1ccccc1 (configuration not stated)	.	-16%	.	23µM*	.	13µM*
Cc1ccc(CC(=O)N2CCN(c3cccc(C(F)(F)F)c3)CC2)cc1	?	-10%	-12%	23µM*	2%	18µM*
CCOC(=O)C1C(=O)C=C(c2ccccc2)CC1c1ccc(Br)cc1 (configuration not stated)	.	10%	.	.	.	.
COC(=O)c1ccc2nc(-c3ccc(Cl)cc3)c(CC3CCCCC3)n2c1	.	-27%	.	8.2µM*	.	4.1µM*
Cc1ccc(-n2c(-c3ccc(Cl)cc3Cl)n[nH]c2=S)cc1	3.2µM*	?	-1%	-7%	5µM*	-25%
Cc1cccc(C(=O)NC(C2CC2)C2CC2)n1	.	-22%	.	.	.	.
CCOc1ccc(N(CC(=O)NCCSCc2ccccc2)S(C)(=O)=O)cc1	34%	0%	9%	1.8µM*	3%	5.8µM*
CCOc1cc(/C=C2\C(=N)N3N=C(S(C)(=O)=O)SC3=NC2=O)ccc1OCCOc1cccc(OC)c1	?	?	-7%	-3%	4%	13µM*
